Results on 5 compounds are retold here after PubChem BioAssay.

“And” between values parts separate entries of the source, which are not always exact repeats. Identical values can stand only once. The source made the active and inactive calls.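 The calls were made as follows, unless noted: active = inhibition at or above 50% relative to wild type and mutant plate controls; inactive = inhibition below 50%.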

Test [1] in a line: inhibitors of TNFa-induced NFkB p65 translocation, primary screen, imaging, HUVEC, MLSMR starter and 10KST1 sets (AID 438;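 active = inhibition above 20% together with a positive visual image hit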;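 also: compound added about 3h40 before a 20 min TNFalpha stimulation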;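 as to inhibition: signal is the nuclear over cytoplasmic p65 intensity ratio per well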). The settings on record: HUVEC TNFa-induced p65 nuclear translocation; cell count: measured here: nuclei count (cytotoxicity indicator), at 2.08 µM; inhibition: at 2 µM, stronger effect = higher value, 0% TNFa-plus-vehicle, 100% no-TNFa wells.
Test [2] in a line: inhibitors of mutant huntingtin aggregation, primary screen, imaging, exon1htt(103Q)mCFP cells, high-content imaging (AID 483;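 active = visual image review flags a hit and inhibition of aggregation exceeds 20%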;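 also: compound exposure lasted 3 days before fixation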;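 as to nuclei count: percent of the per-plate median nuclei count of sample wells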). To be noted: exon1htt(103Q)mCFP cell line, aggregate imaging, at 2 µM; inhibition of aggregation: stronger effect = higher value; nuclei count: measured here: cell count, toxicity.
The nature of test [3]: inhibitors of E-selectin induction by TNFa, primary screen, imaging, HUVEC, immunofluorescence, MLSMR starter and 10KST1 sets (AID 487;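 active = visually confirmed hit in the image check and inhibition above 20%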;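 as to inhibition: signal is fraction of cell area covered by stained E-selectin grains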;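 as to nuclei count: 100% = median nuclei count of all wells on the same plate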). To be noted: HUVEC TNFalpha-induced E-selectin immunofluorescence imaging, at 2 µM; inhibition: stronger effect = higher value; nuclei count: measured here: cell number, toxicity.
Test [4] is described as follows: DUSP6 inhibitors restoring Erk phosphorylation by chemical complementation, primary imaging in DUSP6-transfected HeLa (AID 609;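 active = compounds giving at least 50% inhibition in the cell-based MKP-3 phosphatase rescue imaging test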;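 as to inhibition: phospho-Erk level distribution per well compared with pooled transfected vehicle control wells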). To be noted: HeLa MKP-3 transfected, phospho-Erk imaging KS statistic, at 10 µM, cells stimulated with TPA for 15 min.
Test [5] has as its target Dual specificity protein phosphatase 6 (Homo sapiens) (UniProt Q16828). The test is described as above. To be noted: HeLa MKP-3 transfected, phospho-Erk imaging KS statistic; at 10 µM; stronger effect = higher value; cells stimulated with TPA for 15 min.
Test [6] has as its target Voltage-gated potassium channel subunit beta-2 (Rattus norvegicus) (UniProt P62483). As to the kind of experiment: KvBeta enzyme negative modulators, primary screen, biochemical, NADPH fluorescence (AID 622;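 active = fluorescence slope higher than the sample average by over 3 SD, cut at about -0.22 in these data, passing the limit was not always enough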;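 also: slope of raw intensity against log time taken from 70 to 1610 s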). The settings on record: recombinant KvBeta, 4-cyanobenzaldehyde reduction, at 10 µM, stronger effect = higher value.
Test [7] has the same target. Kind of test: KvBeta positive modulators, primary screen, biochemical, NADPH fluorescence (AID 623;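 active = NADPH fluorescence slope more negative than the mean of all samples by about 3 SD, 99.7% confidence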;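 also: fluorescence intensity change per second fitted from 20 to 320 s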). The settings on record: Recombinant KvBeta, NADPH fluorescence decrease slope, 10 min; at 10 µM; stronger effect = lower value.
Test [8] deals with Alpha-2C adrenergic receptor (Homo sapiens) (UniProt P18825). Kind of test: modulators of alpha2C/GIRK thallium flux, primary screen, cell-based, HEK293 alpha2C/GIRK1/2 (AID 624;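 active = fluorescence slope after compound addition differing from the mean of all screened samples at 99.7% confidence, in either direction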;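 also: slope of fluorescence ratio to pre-addition baseline per second over 15 to 24 s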). To be noted: thallium flux BTC fluorescence, at 10 µM, actives lie on both sides.
A short description of test [9]: inhibitors of larval lipid processing in zebrafish, primary screen, whole organism, PED6 fluorescence, gall bladder and intestine (AID 686;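 active = a full or partial loss of lipid-probe fluorescence in the fish gall bladder, intestine or both, judged by eye; inactive = no fluorescence loss, or compound toxic to the fish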;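 also: larvae 5 to 7 days old with five fish per well; signal comes from phospholipase A2 cleavage of quenched PED6 carried via bile; overnight exposure to compound and PED6 before scoring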). To be noted: Zebrafish larvae PED6 lipid processing, fluorescence scoring; screened at 20 µM (by protocol).
The nature of test [10]: inhibitors of Chlamydomonas gravitaxis, primary screen, whole organism, Chlamydomonas reinhardtii, WT vs cilia-less mutant, absorbance, 96-well (AID 463189).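 Also: 0% = wild type cc124 cells in DMSO and 100% = ciliumless bld1 mutant cells.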 The settings on record: OD600 absorbance, 2 days, at 10 µM, stronger effect = higher value.
Test [11] can be described thus: inhibitors of Sendai virus-induced IRF3 signaling, primary screen, TLR/RLR signaling modifier project, cell-based, Sendai virus stimulus, luciferase, 10K MLSCN set (AID 602276;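 active = inhibition at or above 50% at 10 µM; inactive = inhibition below 50%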;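 also: firefly luciferase from ISG56 promoter only with Renilla not read in this screen; 0% = Sendai virus plus DMSO and 100% = medium plus DMSO without virus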). To be noted: HEK293 RL24 IRF3 luciferase reporter, at 10 µM, stronger effect = higher value.
A short description of test [12]: inhibitors of poly I:C-induced TLR3 signaling, primary screen, cell-based, poly I:C stimulus, luciferase, 10K MLSCN set (AID 602277;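 active = inhibition of the reporter signal at or above 50%; inactive = inhibition below 50%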). To be noted: HEK293-TLR3 RL24 IRF3 luciferase reporter, at 10 µM, stronger effect = higher value.
Setting [13] is: measured here: cell density z-score.
[14] abbreviates: measured here: nuclear c-Myc green intensity z-score.
The mark [15] stands for this setting: measured here: nuclear pErk red intensity z-score, stronger effect = higher value.

Chain of Dual specificity protein phosphatase 6 (Homo sapiens) (Q16828 whole entry, looked up): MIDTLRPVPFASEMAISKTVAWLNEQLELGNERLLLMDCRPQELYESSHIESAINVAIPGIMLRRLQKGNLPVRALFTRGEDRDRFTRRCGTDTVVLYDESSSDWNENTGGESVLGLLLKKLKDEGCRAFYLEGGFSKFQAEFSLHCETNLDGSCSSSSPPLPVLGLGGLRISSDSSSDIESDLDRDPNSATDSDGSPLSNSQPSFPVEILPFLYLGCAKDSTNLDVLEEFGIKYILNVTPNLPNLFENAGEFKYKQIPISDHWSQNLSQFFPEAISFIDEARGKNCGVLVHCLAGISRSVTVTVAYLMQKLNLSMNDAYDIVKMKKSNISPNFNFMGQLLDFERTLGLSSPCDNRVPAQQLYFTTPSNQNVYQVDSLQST
Chain of Voltage-gated potassium channel subunit beta-2 (Rattus norvegicus) (P62483 whole entry, looked up): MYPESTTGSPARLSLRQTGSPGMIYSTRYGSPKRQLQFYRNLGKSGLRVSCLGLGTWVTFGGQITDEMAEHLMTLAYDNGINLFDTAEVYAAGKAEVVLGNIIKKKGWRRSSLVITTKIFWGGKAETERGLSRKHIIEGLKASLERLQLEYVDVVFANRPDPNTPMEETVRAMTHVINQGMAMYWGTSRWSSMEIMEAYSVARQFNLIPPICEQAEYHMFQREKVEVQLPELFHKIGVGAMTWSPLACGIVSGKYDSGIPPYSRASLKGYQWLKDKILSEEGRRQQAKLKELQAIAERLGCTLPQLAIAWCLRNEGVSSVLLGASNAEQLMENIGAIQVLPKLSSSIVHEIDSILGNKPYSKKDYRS
Chain of Alpha-2C adrenergic receptor (Homo sapiens) (P18825 whole entry, looked up): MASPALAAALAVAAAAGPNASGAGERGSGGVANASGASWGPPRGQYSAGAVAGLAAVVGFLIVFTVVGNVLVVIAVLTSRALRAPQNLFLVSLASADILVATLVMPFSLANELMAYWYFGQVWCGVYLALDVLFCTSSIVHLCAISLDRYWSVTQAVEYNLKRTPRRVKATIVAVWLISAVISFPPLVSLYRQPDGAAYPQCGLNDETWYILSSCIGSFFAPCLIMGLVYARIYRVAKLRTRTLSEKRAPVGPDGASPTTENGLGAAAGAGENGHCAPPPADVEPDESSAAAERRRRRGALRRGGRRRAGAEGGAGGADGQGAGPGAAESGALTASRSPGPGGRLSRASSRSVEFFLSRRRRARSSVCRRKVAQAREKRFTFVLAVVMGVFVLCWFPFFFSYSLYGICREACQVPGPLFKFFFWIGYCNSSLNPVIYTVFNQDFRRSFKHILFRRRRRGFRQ

Take `CCCC(=O)Nc1ncnc2c1ncn2[C@@H]1O[C@@H]2COP(=O)(O)O[C@H]2[C@H]1OC(=O)CCC`: the cell count in [1] came to 447. The inhibition is 15.4% (inactive) in test [1]; -67.8% (inactive) in test [3]; 21.2% (inactive) in test [5]; 29.3% (inactive) in [10]; 18.6% (inactive) in [11]; 40.7% (inactive) in test [12]. For the same compound, the inhibition of aggregation in test [2] is 14.3% (inactive). Besides, the nuclei count in test [2] was found to be 96.1%; in test [3], 127%. The z-score turned out to be 0.217 in test [4] (setting [13]), 0.395 in [4] (setting [14]) and 0.177 in test [4] (setting [15]). In addition, in test [6], the fluorescence slope is -0.511 (inactive). Besides, the NADPH fluorescence slope in test [7] is -7.6e-06 (inactive). Also, the slope in [8] was 0.00504 (inactive). Moreover, the compound was classed as inactive in test [9].

With `CN1CCc2c(sc3c2c(=O)n(-c2ccccc2)c2nnc(SCc4ccccc4)n32)C1`, in [1], the cell count was determined as 562. The inhibition in test [1] is -16.1% (inactive); in test [3], -95.1% (inactive); in test [5], 3.66% (inactive); in [10], 5.3% (inactive); in [11] it was -12.4% (inactive); in test [12], 98.5% (active). Besides, the inhibition of aggregation in [2] is 8.3% (inactive). Moreover, the nuclei count in test [2] amounted to 116%; in test [3] it was 142%. Besides, the z-score in test [4] (setting [13]) was 0.865; in [4] (setting [14]) it was -2.08; in test [4] (setting [15]), -0.239. In addition, the fluorescence slope in [6] is -0.563 (inactive). Besides, in test [7], the NADPH fluorescence slope was -1.4e-05 (inactive). Moreover, the slope in test [8] was 0.00449 (inactive). The compound was called inactive in test [9].

As for `CCC(C)n1ncn(-c2ccc(N3CCN(c4ccc(OCC5COC(Cn6cncn6)(c6ccc(Cl)cc6Cl)O5)cc4)CC3)cc2)c1=O` (stereo not given), the cell count in [1] came to 587. The inhibition in [1] was 3.2% (inactive); in [3] it was -162% (inactive); in test [5], 1.38% (inactive); in [10], 5.29% (inactive); in test [11], 33.8% (inactive); in test [12], 4.61% (inactive). Also, the inhibition of aggregation in test [2] is -63.7% (inactive). Besides, the nuclei count was determined as 140% in test [2] and 121% in test [3]. The z-score in test [4] (setting [13]) is 0.653; in [4] (setting [14]), -0.579; in test [4] (setting [15]), -0.684. Moreover, in [6], the fluorescence slope is -0.456 (inactive). Further, the NADPH fluorescence slope in [7] is -5.2e-05 (inactive). Moreover, the slope in [8] is 0.00423 (inactive). In addition, the result in test [9] was inactive.

As to `CCCC(CCC)C(=O)OC1C[C@H]2CC[C@@H](C1)[N+]2(C)C` (stereo not given in full), the cell count in [1] came out at 587. Moreover, the inhibition in [1] is -4.2% (inactive); in [3], -72.6% (inactive); in test [5] it was 9.37% (inactive); in test [10], 17.7% (inactive); in [11], 18.2% (inactive); in test [12], 42.2% (inactive). The inhibition of aggregation in [2] was 35.6% (inactive). The nuclei count was found to be 88.1% in test [2] and 132% in [3]. Besides, the z-score in [4] (setting [13]) was 0.0581; in [4] (setting [14]), 0.732; in test [4] (setting [15]), -0.0735. Further, the fluorescence slope in test [6] was -0.488 (inactive). Besides, the NADPH fluorescence slope in test [7] was -5e-05 (inactive). For the same compound, in test [8], the slope is 0.0052 (inactive). In test [9], the call was inactive.

Turning to `CO[C@@]1(NC(=O)CSCC#N)C(=O)N2C(C(=O)O)=C(CSc3nnnn3C)CS[C@@H]21`, the cell count in test [1] was 632. For the same compound, the inhibition was -3.9% (inactive) in test [1]; -96.3% (inactive) in [3]; 19.2% (inactive) in test [5]; 5.45% (inactive) and -4.17% (inactive) in [10]; 7.82% (inactive) in test [11]; 28.6% (inactive) in test [12]. The inhibition of aggregation in test [2] was 3.8% (inactive). The nuclei count in test [2] worked out at 103%; in test [3], 143%. Moreover, the z-score in test [4] (setting [13]) is 0.71; in test [4] (setting [14]) it was -0.314; in test [4] (setting [15]) it was -0.547. In addition, the fluorescence slope in [6] is -0.497 (inactive). Besides, the NADPH fluorescence slope in test [7] was -7e-05 (inactive). Besides, in test [8], the slope was 0.00536 (inactive). In test [9], the compound was classed as inactive.
